Assay outcomes from PubChem.
NOMO-1 viab = STK33 inhibitor candidate reducing NOMO-1 cell viability | NOMO-1 AML viability, CellTiter-Glo luminescence, 72 h | inhibition, % (concentration not given with the values) | 7.5% of 37,000 active | AID 2330; in the data active means inhibition above about 80%
Shh pathway inh = blocks Sonic Hedgehog signaling; inhibition, % (test concentration not listed); 2.1% of 22,000 active; Shh-LIGHT2 Gli-luciferase reporter, 30 h; AID 2313;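 active means mean inhibition across valid replicates above about 65%, limit read from the data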;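 further: pathway switched on by Shh-conditioned medium diluted 1 in 25 in low serum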
MITF inhib = inhibitors of MITF. TRPM1 promoter luciferase, luminescence, 24 h. inhibition, % (test concentration not listed). 0.28% of 37,000 active. AID 2240; in the data active means inhibition above about 85%;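 further: human melanocyte line stably carrying TRPM1 promoter luciferase reporter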
Large screens that a line does not name were inactive. Sampled rows, rich in hits. Any-hit rate of the full collection: about 8.1%.

C[C@H](CO)N1C[C@H](C)[C@@H](CN(C)Cc2ccc(Cl)c(Cl)c2)Oc2ccc(NC(=O)Nc3ccc4c(c3)OCO4)cc2C1=O	NOMO-1 viab 101
C[C@@H]1CN([C@H](C)CO)C(=O)Cc2cc(NC(=O)CCCCCC(=O)Nc3ccccc3N)ccc2O[C@H]1CN(C)Cc1ccc(Oc2ccccc2)cc1	NOMO-1 viab 125 (no result: Shh pathway inh)
CCOC(=O)c1oc2ccccc2c1CO	Shh pathway inh 97
C[C@H]1CN([C@@H](C)CO)C(=O)Cc2cc(NC(=O)Nc3ccccc3)ccc2O[C@@H]1CN(C)Cc1ccc(C(F)(F)F)cc1	none
C[C@H](CO)N1C[C@H](C)[C@H](CN(C)Cc2ccc(Oc3ccccc3)cc2)Oc2ccc(NC(=O)CCC(F)(F)F)cc2C1=O	NOMO-1 viab 114
COc1ccc(C(=O)c2oc3ccccc3c2NC(=O)COc2ccc(C)cc2)cc1	none (no result: Shh pathway inh)
C[C@@H]1CCCCO[C@H](CN(C)Cc2ccc(Cl)c(Cl)c2)[C@@H](C)CN([C@H](C)CO)C(=O)c2cc(NC(=O)Nc3ccccc3)ccc2O1	NOMO-1 viab inconclusive
C[C@@H]1CN([C@H](C)CO)C(=O)c2cc(NC(=O)Nc3ccc(C(F)(F)F)cc3)ccc2O[C@H]1CN(C)C(=O)Nc1ccc2c(c1)OCO2	none (no result: Shh pathway inh)
C[C@H](CO)N1C[C@H](C)[C@H](CN(C)Cc2ccc(Cl)c(Cl)c2)Oc2ccc(NC(=O)C3CCCCC3)cc2C1=O	none (no result: Shh pathway inh)
COc1ccc(CCNC(=S)N2CCN(c3ncccn3)CC2)cc1OC	none (no result: Shh pathway inh)
COc1ccc(CN(C)C[C@H]2Oc3c(NC(=O)Nc4cccc5ccccc45)cccc3C(=O)N([C@H](C)CO)C[C@H]2C)cc1	none
C[C@H]1CN([C@@H](C)CO)C(=O)c2cccc(NC(=O)NC3CCCCC3)c2O[C@H]1CN(C)S(=O)(=O)c1ccc(Cl)cc1	NOMO-1 viab 97.5, Shh pathway inh 112.3
CCN(CC(N)=O)S(=O)(=O)c1ccc2ccccc2c1	none (no result: Shh pathway inh)
CCCc1cc(=O)n2[nH]c(NCc3cccc([N+](=O)[O-])c3)nc2n1	none (no result: Shh pathway inh)
C[C@H]1CN([C@@H](C)CO)C(=O)c2cccc(NS(=O)(=O)c3cccs3)c2O[C@@H]1CN(C)C	none
C[C@H](CO)N1C[C@H](C)[C@@H](CN(C)S(=O)(=O)c2cccs2)Oc2c(NC(=O)Nc3ccc(C(F)(F)F)cc3)cccc2C1=O	none
Cc1ccc2ccc(C(Nc3ccccn3)c3ccccc3Cl)c(O)c2n1 (centres undefined)	NOMO-1 viab 106.0 (no result: Shh pathway inh)
C[C@H]1CN([C@@H](C)CO)C(=O)Cc2cc(NS(=O)(=O)c3ccc(Cl)cc3)ccc2O[C@@H]1CN(C)Cc1ccc(Cl)c(Cl)c1	NOMO-1 viab 84
Cc1ccc(Cl)cc1NC(=O)CSc1nnc(-c2ccccc2)n1-c1ccccc1	none (no result: Shh pathway inh)
COc1ccc(CCNC(=S)n2cc(C)cn2)cc1OC	NOMO-1 viab 111 (no result: Shh pathway inh)
C[C@H]1CN([C@@H](C)CO)C(=O)c2cccc(NC(=O)Nc3ccc(F)cc3)c2O[C@@H]1CN(C)Cc1ccc2c(c1)OCO2	none
Cc1noc(C)c1S(=O)(=O)Nc1ccc2c(c1)C(=O)N([C@@H](C)CO)C[C@H](C)[C@@H](CN(C)C(=O)Nc1ccc(F)cc1)O2	none (no result: Shh pathway inh)
CC(C)C(=O)Nc1sc2c(c1C(=O)Nc1cccnc1)CCCC2	none (no result: Shh pathway inh)
Cc1ccc(Nc2ccc3noc4c3c2C(=O)c2ccccc2-4)cc1	NOMO-1 viab 127 (no result: Shh pathway inh)
Cc1sc2ncnc(SCC(=O)NCC3CCCO3)c2c1-c1ccc(Cl)cc1 (centres undefined)	none (no result: Shh pathway inh)
CC(C)OC(=O)CSc1nc(-c2cccs2)cc(C(F)(F)F)c1C#N	none (no result: Shh pathway inh)
Cc1c(Br)c([N+](=O)[O-])nn1C(C)C(=O)N1CCOCC1 (centres undefined)	none (no result: Shh pathway inh)
C[C@H]1CN([C@@H](C)CO)C(=O)Cc2cc(NC(=O)CCN3CCOCC3)ccc2O[C@@H]1CN(C)C(=O)Nc1ccccc1	none
C[C@@H]1CN([C@H](C)CO)C(=O)Cc2cc(NS(C)(=O)=O)ccc2O[C@@H]1CN(C)Cc1ccc(Cl)c(Cl)c1	none
CC(=O)c1ccc(NC(=O)CN(C)S(=O)(=O)c2ccc(C)cc2)cc1	none (no result: Shh pathway inh)
C[C@H](CO)N1C[C@H](C)[C@H](CN(C)Cc2ccc(C(F)(F)F)cc2)Oc2c(NC(=O)Nc3ccc(F)cc3)cccc2C1=O	none
C[C@@H]1CN([C@@H](C)CO)C(=O)Cc2cc(NS(=O)(=O)c3ccccc3)ccc2O[C@@H]1CN(C)Cc1ccc(Cl)c(Cl)c1	none
CC1=Nc2ccc(Br)cc2C(c2ccccc2)N1CC(=O)NN (centres undefined)	none
COC1=CC(=O)O[C@@H](CCc2ccccc2)[C@@H]1O	none
